Laboratory results taken from PubChem BioAssay (NCATS).
Values without a mark were called inactive. The call rests on the fitted dose curve; in most records, active means well fitted curve in the direction sought with a large enough effect; inconclusive means small, poorly fitted or top-dose-only effect, or another doubt; inactive means no such curve, though single readings can be large or run the other way. Bridge positions count the residues as written; N and C are the ends. Square brackets hold non-standard residues; d marks the D form. Side chains are listed from the residue outwards. Peptide text beside a SMILES is read from it. * marks the point of attachment. Phg(4-OMe) = COc1ccc([C@H](N)C(=O)O)cc1; d(aIle) = CC[C@H](C)[C@@H](N)C(=O)O; d(aThr) = C[C@@H](O)[C@@H](N)C(=O)O; NMeF = CN[C@@H](Cc1ccccc1)C(=O)O; Isobutyryl = CC(C)C(=O)*

Molecular target: Luciferin 4-monooxygenase (Photinus pyralis) (UniProt P08659)
Assay: Firefly luciferase counterscreen qHTS: Assay Interference Panel against the NCATS CANVASS Library (AID 1347363); further: 0% is about no effect
Details: purified firefly luciferase, luminescence inhibition, 5 min; series mostly up to 57.5 µM; activity change, negative = inhibition: at the top concentration
Method in brief: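 Purified P. pyralis luciferase was added to compounds (11-point series) preincubated 15 min at room temperature with substrate containing 0.013 mM D-luciferin and 0.013 mM ATP; luminescence was read after 5 min.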

Luciferin 4-monooxygenase (Photinus pyralis), sequence (P08659 whole entry, looked up): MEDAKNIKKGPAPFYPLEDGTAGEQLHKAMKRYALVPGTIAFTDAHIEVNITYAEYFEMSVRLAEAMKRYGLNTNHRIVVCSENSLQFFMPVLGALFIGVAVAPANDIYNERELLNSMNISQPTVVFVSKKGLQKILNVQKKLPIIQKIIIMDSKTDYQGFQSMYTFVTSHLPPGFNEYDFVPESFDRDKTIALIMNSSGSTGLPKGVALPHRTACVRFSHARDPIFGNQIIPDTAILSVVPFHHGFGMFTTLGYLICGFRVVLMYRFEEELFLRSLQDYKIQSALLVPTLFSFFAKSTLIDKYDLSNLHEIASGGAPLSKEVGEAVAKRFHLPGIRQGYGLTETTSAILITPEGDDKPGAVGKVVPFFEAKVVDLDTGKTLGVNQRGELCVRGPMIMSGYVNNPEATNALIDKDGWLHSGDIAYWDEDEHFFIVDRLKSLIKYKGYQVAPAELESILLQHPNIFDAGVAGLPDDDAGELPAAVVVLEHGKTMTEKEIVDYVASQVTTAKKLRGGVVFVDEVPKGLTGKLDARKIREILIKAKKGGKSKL

SMILES | activity change, negative = inhibition
CC(C)=CCC[C@]12c3cc4c(cc3CC[C@@]1(C)[C@H](C)CC[C@@H]2O)[nH]c1ccccc14 | 0.459%
C/C=C/C1C=CC2CC(C)CC(C)C2C1C(=O)CC(=O)NC(CO)C/C=C/CCCCC (stereo not given) | 1.1%
C=C1CC[C@@H](Br)C(C)(C)[C@]12CC=C(C)C(=O)C2 | 4.16%
C=CC(CCCCC)C1C(=O)NC(=O)C1C(=O)C1C(/C=C/C)C=CC2CC(C(=O)O)CC(C)C21 (stereo not given) | -18%
COc1cc(/C=C/C(=O)OC[C@@H](Cc2ccc(O)c(OC)c2)[C@@H](COC(=O)/C=C/c2ccc(O)c(OC)c2)Cc2ccc(O)c(OC)c2)ccc1O | -3.56%
C=C[C@@]1(C)CC[C@@H]([C@H](C)C(=O)/C=C/C(C)(C)O)O1 | -1.51%
O=C1CC2OCC=C3CN4C5CC3C2[C@@H]2N1c1ccccc1[C@]52C[C@@H]4C1=C[C@H]2C3CC4N(CC[C@@]45c4ccccc4N(C1=O)[C@@H]25)C/C3=C/CO (stereo not given in full) | 4.24%
C=C1CC[C@@H](O[C@H]2C[C@@](O)([C@H](C)NC(=O)c3[nH]c(C)c(Cl)c3Cl)[C@H](O)[C@@H](C)O2)[C@@H]2C=C[C@H](C)C(/C(O)=C3/C(=O)[C@H](C(C)C)N([C@@H]4O[C@H](C)[C@H](OC(N)=O)[C@H](OC(C)=O)[C@@H]4OC)C3=O)[C@@H]12 (stereo not given in full) | -2.71%
CC[C@H](C)[C@H]1NC(=O)[C@@H](NC(=O)C(C)C)[C@@H](C)OC(=O)[C@H](COC(=O)CNC(C)=O)NC(=O)[C@@H]([C@@H](C)O)NC(=O)[C@H](Cc2ccccc2)N(C)C(=O)[C@H](c2ccc(OC)cc2)NC1=O (Isobutyryl-T[d(aIle)][Phg(4-OMe)][NMeF][d(aThr)]S([Gly-Ac]); ester 1-C) | -5.6%
C=C(C)CC[C@H](Cc1c(O)cc(O)c2c1O[C@H](c1ccc(O)cc1)CC2=O)C(=C)C | -6.4%
COc1c(O)cc2c(c1O)C(=O)c1c(coc1C)C2=O | -4.93%
C[C@]12CC[C@]3(C1)[C@H](CC2=O)C[C@@H](OC(=O)c1ccccc1)[C@H]1[C@](C)(C(=O)O)CCC[C@@]13C | 0.0153%
Cc1occ2c1C(=O)c1c(cc(O)c(O)c1O)C2=O | -9.64%
COc1ccc2[nH]c3c(c2c1)CCN1C[C@H]2C[C@@H](OC(=O)c4cc(OC)c(OC)c(OC)c4)[C@H](OC)[C@@H](OC)[C@H]2C[C@H]31 | 5.31%
C=C[C@](Cl)(CBr)CCC=C(C)C | -0.301%
CC(=O)O[C@H]1c2ccccc2-c2c3c(cc4c2[C@@H]1N(C(C)=O)CC4)OCO3 | 3.34%
C=CC(CCCCC)C1C(=O)NC(=O)C1C(=O)C1C2C(C)CC(C(=O)O)CC2CC1(O)C(=O)/C=C/C (stereo not given) | -3.35%
O[C@H]1c2ccccc2-c2c3c(cc4c2[C@@H]1NCC4)OCO3 | 4.84%
C[C@]12CCC[C@](C)(C(=O)O)[C@@H]1CC[C@@]1(C)c3cocc3CC[C@H]21 | -6.61%
COc1cc(C2OCC3C(c4ccc(O)c(OC)c4)OCC23)ccc1O (stereo not given) | 1.7% [at 11.5 µM]
COc1cc(O)c(C(=O)[C@@H]2[C@H](CC=C(C)C)C(C)=CC[C@H]2c2ccccc2)c(O)c1 | -1.16%
C[n+]1cc2cc(C(N)=O)[nH]c3c(=N)c(Cl)c(N)c1c23 | -11%
CCC(=O)N[C@@H](C[C@H](C)C(Cl)(Cl)Cl)C(=O)N1C(=O)C=C(OC)[C@@H]1CC(C)C | -3.62%
O=c1cc(-c2ccc(O)c(O)c2)oc2cc(O[C@@H]3O[C@H](CO)[C@@H](O)[C@H](O)[C@H]3O)cc(O)c12 | 4.34%
C/C1=C/[C@@H](C)[C@H](O)[C@@H](O)/C=C/CC/C=C/C(=O)O[C@@H]1[C@H](C)C(=O)CCCC1CC(=O)NC(=O)C1 | -0.833%
CN1CC[C@]2(c3cccc4c3N[C@H]3N(C)CC[C@@]43[C@]34CCN(C)[C@H]3Nc3ccccc34)c3ccccc3N[C@H]12 | 6.55%
CC[C@H]1[C@H](C)[C@H](c2cc(OC)c(OC)cc2OC)[C@@H](C)[C@H](c2cc(OC)c(OC)cc2OC)[C@@]12C=C(OC)C(=O)C=C2OC | -9.96%
CC(=O)Oc1cc2c(c(OC(C)=O)c1C1CCc3cc(Cl)c(Cl)n31)C(=O)n1c-2cc(Cl)c1Cl (stereo not given) | -18.8%
COc1cc2c(cc1OC)[C@@H](c1ccc3c(c1)OCO3)C(C)C(C)C2=O (stereo not given in full) | -8.48%
C/C=C(/C)c1c(Cl)c(O)c(C)c2c1Oc1c(Cl)c(O)c(Cl)c(C)c1C(=O)O2 | -7.62%
